dFosB act = enhances mouse delta FosB homodimer DNA binding | P13346 | purified delta FosB, TAMRA-CDK5 oligo fluorescence polarization; percent of positive-control signal above neutral wells | activation, % at 25 µM | 0.99% of 340,000 active | AID 493131;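 active = mean activation above about 17%, with every replicate also reaching it, limit read from the data, passing the limit was not always enough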
Target sequence (P13346 whole entry, looked up): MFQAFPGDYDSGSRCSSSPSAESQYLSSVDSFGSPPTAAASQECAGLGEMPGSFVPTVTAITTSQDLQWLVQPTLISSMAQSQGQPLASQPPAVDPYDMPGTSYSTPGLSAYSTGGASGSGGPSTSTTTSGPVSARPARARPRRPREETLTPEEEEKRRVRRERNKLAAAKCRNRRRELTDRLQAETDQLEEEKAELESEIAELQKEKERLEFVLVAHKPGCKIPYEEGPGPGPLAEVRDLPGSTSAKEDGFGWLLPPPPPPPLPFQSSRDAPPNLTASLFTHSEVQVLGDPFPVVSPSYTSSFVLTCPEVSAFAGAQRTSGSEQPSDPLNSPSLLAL
MPTP inh = permeability transition pore inhibition; isolated mouse mitochondria, Ca2+ swelling absorbance, 30 min; inhibition, % at 10 µM; 1.4% of 360,000 active; AID 602449;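 active = inhibition of 50% or more, scaled per plate between neutral and stimulator controls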;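 note: 0% = DMSO wells given calcium and 100% = 1 mM EGTA wells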
HSF1 activator = increases HSF-1 driven luciferase reporter signal. activation, % at 9 µM. NIH3T3-HGL HSF-1 luciferase reporter, MG132, 8 h; 100% = twice DMSO control signal. 1.7% of 300,000 active;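 active = mean replicate activation of at least 50% with a set share of replicates each reaching 50%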;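 note: 0% = median of the neutral control wells and 100% = twice that signal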
HSF1 inh = HSF1 inhibition; NIH3T3-HGL HSE-luciferase, MG132-induced, luminescence 8 h; hits give low values; activity change, negative = inhibition, % at 7.5 µM (by protocol); 0.77% of 300,000 active; AID 2098;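 active = more than half of replicate wells show activity change below -50%, luminescence cut by over half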;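 note: luciferase reports HSF-1 transcriptional activity via heat shock element; 0% = median of DMSO wells and -100% = zero luminescence signal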
HSP90 inh = blocks HSP90-mediated luciferase refolding in reticulocyte lysate | Rabbit reticulocyte lysate, luciferase refolding luminescence, 3 h | 0.91% of 290,000 active | inhibition, % at 5.6 µM;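 active = inhibition above the screen-wide mean plus 3 SD, computed separately per campaign, cut at about 16% in these data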;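 note: 0% = DMSO wells and 100% = 60 µM geldanamycin wells; inhibitors lower the luminescence because luciferase stays unfolded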
Platelet DG rel = modulates dense granule release in human platelets; AID 1663; inhibition, %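 (compounds screened at 7.5 µM in platelet-rich plasma)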; 0.22% of 300,000 active; human platelet-rich plasma, SFLLRN dense granule ATP release, luminescence;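 active = mean replicate score, as percent of positive control, at or above 50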
* hit, by the source's call; ? = inconclusive; nt = not tested or not shown. An excerpt weighted towards active compounds, which were near 4.9% of everything screened.

SMILES | dFosB act | MPTP inh | HSF1 activator | HSF1 inh | HSP90 inh | Platelet DG rel
CSc1nsc(SCC(=O)NCc2ccc(C)cc2)n1 | -0.1 | 0.6 | -84.0 | -78.8* | -4.9 | -3.6
Cc1nc2ccccc2cc1C(=O)NCc1ccccc1 | -0.8 | 14.1 | 5.7 | 2.9 | nt | 1.9
Cc1ccc(NC2CCCN(C(=O)CCc3ccncc3)C2)cc1C (stereo not given) | -1.2 | 0.5 | -2.0 | -2.5 | -8.2 | 8.6
Cc1c(C(=O)N(Cc2ccncc2)CC2CCCO2)oc2c(F)cccc12 (stereo not given) | -7.3 | 0.2 | 52.5* | 9.7 | -0.5 | 2.1
Cc1ccc(Cl)cc1NC(=O)COC(=O)c1ccccc1O | 15.2 | 0.6 | -4.4 | -5.4 | 2.1 | -8.7
CN(C)CC#Cc1cccc(-c2nc(C(=O)O)cc3c2[C@@H](CCO)N(S(=O)C(C)(C)C)C3)c1 (stereo not given in full) | nt | -0.4 | nt | nt | nt | nt
COC(=O)c1cccc(-n2sc3ccccc3c2=O)c1 | 4.3 | 7.8 | nt | nt | nt | nt
O=C(NCCCN1CCC(Cc2ccccc2)CC1)C1CCC(=O)N1C1CCCC1 (stereo not given) | 6.1 | 0.4 | 1.9 | 0.6 | -0.6 | 17.4
Cc1ccc(C(=O)/C=C\Nc2ccc(C)c(C)c2)cc1 | 4.1 | 3.4 | 55.7* | 16.5 | -3.1 | -22.6
COc1ccccc1N1CCN(/N=C/C(Cl)=C/c2ccccc2)CC1 | -12.6 | 1.6 | 54.5* | 19.3 | 3.2 | -0.2
Nc1nc(-c2cccnc2)nc2sc3c(c12)CCCC3 | -0.2 | 3.8 | 79.7* | 27.6 | -1.2 | 4.1
O=C(O)c1cc(-c2cccc3ccccc23)nc2ccccc12 | -2.2 | 0.6 | -91.0 | -88.2* | -3.0 | -7.5
CC[C@]12c3[nH]c4ccccc4c3CCN1C(=O)C(CC(=O)NCCC1=CCCCC1)C[C@@H]2C(=O)N1CCN(C(=O)c2ccco2)CC1 (stereo not given in full) | -20.6 | 0.7 | nt | nt | nt | nt
O=C(Nc1nccs1)c1cccc(N2C(=O)c3cccc4c([N+](=O)[O-])ccc(c34)C2=O)c1 | -7.9 | -3.9 | 170.3* | 148.1 | 1.0 | 35.7
O=c1oc(-c2ccccc2)nc2sc3c(c12)CCCC3 | -7.6 | -1.6 | 69.4* | 51.3 | 4.7 | -7.8
COc1ccc(NC(=O)COC(=O)/C=C/C(=O)OCC(=O)Nc2ccc(OC)c(Cl)c2)cc1Cl | 9.5 | -0.7 | 138.2* | 97.4 | 2.4 | -7.7
N/C(=N\OC(=O)c1ccc(Cl)cc1Cl)c1ccccc1 | 0.1 | 3.8 | -58.5 | ? | 16.0 | 44.8
COc1ccc(OC)c(C(C[N+](=O)[O-])c2c(C)cc3ccccn23)c1 (stereo not given) | -1.9 | 6.3 | 112.1* | 88.3 | -1.1 | -5.0
O=C(c1ccc(NC2=NC3CS(=O)(=O)CC3S2)cc1)N1CCN(c2ccc([N+](=O)[O-])cc2)CC1 (stereo not given) | -2.9 | -2.2 | 5.8 | -2.5 | -0.8 | -4.4
Cc1ccc(-c2nc(Nc3cccc(O)c3)c3ccccc3n2)cc1 | 22.0* | 2.0 | -5.5 | -3.5 | -5.5 | -2.2
CCCn1c(NCc2cccc(OC)c2O)nc2ccccc21 | -5.4 | -0.4 | 62.1* | 31.5 | -4.4 | -2.2
CCC(Cc1ccccc1)NS(=O)(=O)c1c(C)nc2sccn2c1=O (stereo not given) | -0.7 | -0.5 | -4.6 | -0.6 | -0.1 | 58.3*
CCN(CC)c1ccc(NC(=O)COC(=O)/C=C/c2nc3ccccc3s2)cc1 | -7.0 | -1.4 | -7.7 | 1.8 | -1.4 | -2.2
COc1ccc(-c2ccc(=O)n(CC(=O)NCC3COCCO3)n2)cc1 (stereo not given) | -2.7 | -0.5 | 3.9 | -0.8 | nt | 0.3
CC1(C(=O)NS(=O)(=O)Cc2ccccc2C(F)(F)F)CCN1C(=O)c1ccco1 (stereo not given) | nt | 0.5 | nt | nt | nt | nt
SMILES | dFosB act | MPTP inh | HSF1 activator | HSF1 inh | HSP90 inh | Platelet DG rel
C/C(CC(=O)Nc1ccc2c(c1)OCO2)=N\NC(=O)c1ccc(N)cc1 | -4.2 | 1.1 | 25.1 | 5.5 | -2.1 | 23.4
CCN1C(=O)[C@H]2[C@@H](c3ccc(C)cc3)N[C@]3(CCCN(Cc4ccco4)C3=O)[C@H]2C1=O | nt | 0.4 | nt | nt | nt | nt
COC(=O)c1sccc1NC(=O)Nc1cccc(F)c1 | -15.8 | 14.0 | 77.1* | 32.5 | -2.7 | 46.2
Cc1cc(C)cc(NC(=O)Nc2ccc3c(c2)N(C)C(=O)CS3)c1 | 4.7 | 49.3 | 40.7 | 13.0 | -1.8 | -2.2
Cc1cc(C)n(Cc2ccc(NC(=O)c3nn(C)cc3[N+](=O)[O-])cc2)n1 | -10.3 | -0.7 | 131.4* | 69.3 | 1.4 | -4.4
CCOC(=O)c1sc(N2C(=O)C(O)=C(C(=O)c3ccc(C)o3)C2c2ccc(OC)c(OC)c2)nc1C (stereo not given) | -7.1 | -0.8 | 2.7 | 5.2 | -3.8 | -3.3
COC(CNC(=O)C1CCCN(S(=O)(=O)c2c(C)noc2/C=C/c2cccs2)C1)OC (stereo not given) | -3.5 | 0.7 | ? | 28.3 | 16.9* | -0.4
N#Cc1c(-c2ccccc2)nc(SCC(=O)Nc2ccc(OC(F)(F)Cl)cc2)[nH]c1=O | -8.5 | 2.1 | 1.1 | -6.5 | -5.2 | 15.8
C/C(=N\Nc1ccc([N+](=O)[O-])cc1)c1ccco1 | -3.2 | 12.8 | 55.3* | 14.9 | -7.3 | 4.5
Clc1ccccc1OCc1nc(-c2ccccn2)no1 | 5.6 | -0.8 | 59.8* | 28.1 | 7.7 | 5.7
O=C(O)c1cccc(NC2=C(Cl)C(=O)c3ccccc3C2=O)c1 | -7.1 | 4.4 | -89.8 | -88.1* | -7.1 | -4.7
CC1=NN(c2ccccc2)C(=O)C1=Cc1ccccc1 | nt | 11.4 | nt | nt | nt | nt
COc1ccc(C(=O)N2CCCC(Nc3ccc(F)cc3)C2)cc1F (stereo not given) | 0.0 | -0.7 | 4.0 | 0.6 | -0.8 | 2.5
Clc1ccc(-n2c(SC/C=C/c3ccccc3)nnc2-c2cccnc2)cc1 | -10.2 | -1.7 | 69.1* | 38.0 | 6.1 | -11.8
CCC(=O)N1CCCC1(C)C(=O)Nc1ccc2nc(C)ccc2c1 (stereo not given) | nt | -0.1 | nt | nt | nt | nt
CC(C)(C)n1ncc2c(=O)n(CC(=O)c3ccccc3)cnc21 | 1.5 | 0.4 | 23.6 | 17.1 | -3.8 | -2.3
C=CCN(CC(O)c1cccc([N+](=O)[O-])c1)C(C)CCc1ccccc1 (stereo not given) | -2.8 | 3.2 | -83.3 | -77.9* | -2.7 | 0.3
Cc1nc2ccccc2n1-c1ccccc1 | 2.4 | -0.7 | 0.9 | -4.2 | -2.9 | -0.5
O=C(Nc1ccc2c(c1)CCC2)c1ccccc1 | 0.9 | 35.9 | 39.3 | 11.5 | 14.6 | -5.0
CC(C)c1ccc(/C=C(\NC(=O)c2ccccc2)C(=O)NCCCn2ccnc2)cc1 | -0.6 | -0.5 | 58.7* | 22.3 | -0.7 | -5.8
NS(=O)(=O)c1cccc(NC(=O)CSc2nc3nc(-c4cccs4)cc(C(F)(F)F)c3c(=O)[nH]2)c1 | -16.2 | -0.6 | -36.5 | -16.6 | 1.6 | 1.7
O=C(NCCCn1ccnc1)c1ccc(S(=O)(=O)N2CCOCC2)cc1 | 2.6 | -0.3 | 3.6 | -3.0 | 0.2 | 3.1
COc1cccc(C2c3[nH]c4ccccc4c3C[C@H]3C(=O)N(C4CCN(Cc5ccccc5)CC4)CC(=O)N23)c1 (stereo not given in full) | 37.8* | -0.7 | 10.5 | 2.5 | -0.8 | -4.6
CC1=C(C(=O)Nc2ccccn2)C(c2ccc(Cl)cc2)NC(=S)N1 (stereo not given) | -0.4 | -2.9 | 63.9* | 25.0 | -6.1 | -1.6
Cc1ccc(-n2nc3c(=O)n(CC(=O)NC4CCCCCC4)nc(C)c3c2C)cc1 | -2.4 | 1.0 | -6.2 | -0.6 | 5.7 | -3.4
Cc1ccc(C)c(OCC(O)CN2CCN(CCN3C(=O)c4cccc5cccc(c45)C3=O)CC2)c1 (stereo not given) | ? | 1.2 | 46.2 | 34.9 | 1.0 | 11.6
COc1ccc(C(=O)NCc2ccc(-c3nc4ccccc4s3)cc2)cc1 | 6.4 | 1.8 | 59.9* | 24.3 | -0.3 | -20.1

Compound activity: PubChem BioAssay, several laboratories
